# HT1080NT lethal: kills 2HG-producing HT-1080-NT fibrosarcoma cells | HT-1080-NT fibrosarcoma viability, CellTiter-Glo ATP luminescence, 48 h | AID 686970 | 360,000 tested, 1.6% active | Potency, µM (titrated, usually from 46.1 µM), for inactives: at the highest dose activity, negative = less viability, hits mostly cytotoxic;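 note: NT is the 2HG producing partner of a matched IDH1 knockdown line; 0% = DMSO-treated cells and -100% = media-only wells without cells; nearly all actives have a fitted effect of over 55% in size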
#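 Viability by CellTiter-Glo luminescence after 48 h compound exposure at 37C of HT-1080-NT cells (750/well, RPMI, 5% FBS). % activity scaled between DMSO wells and medium-only wells, then curve-fitted and categorized by curve class.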
# TDP1 cell CPT: DT40-hTDP1 cell growth loss with CPT; chicken DT40 Tdp1-/-;hTDP1 cells + 20 nM CPT, ATP luminescence, 48 h; Potency, µM (top dose mostly 46.2 µM), inactives show top-dose activity change, negative = growth inhibition, usual class: inhibitors; 420,000 tested, 12% active; note: nearly all actives have a fitted effect of over 55% in size
#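 Chicken DT40 Tdp1-/- cells stably complemented with human TDP1 were seeded at 400 cells/well in medium containing 20 nM camptothecin, exposed to pin-transferred compounds, and grown at 37 °C for at least 48 hr. Viability was read as ATP luminescence.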
# KB-3-1 cytotox: kills parental KB-3-1 adenocarcinoma cells; Potency, µM (top dose mostly 46.1 µM), actives largely listed as cytotoxic; KB-3-1 viability, CellTiter-Glo ATP luminescence, 72 h; 400,000 tested, 1.4% active; AID 1347075; note: nearly all actives have a fitted effect of over 60% in size
#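 Cytotoxicity in the drug-sensitive parental line KB-3-1 was scored as loss of CellTiter-Glo luminescence following 72 h incubation with compound. Values come from curve fitting of normalized concentration-response data.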
# DT40 TDP1 no CPT: qHTS for Inhibitors of human tyrosyl-DNA phosphodiesterase 1 (TDP1): qHTS in cells in absence of CPT; AID 686978, 2013; DT40 Tdp1-/- hTDP1 cells, no CPT, ATP luminescence, 48 h; 420,000 tested, 15% active; Potency, µM (doses to about 46.2 µM), for inactives: at the top dose activity change, negative = growth inhibition, hits mostly inhibitors; note: nearly all actives have a fitted effect of over 55% in size
#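 Seeded 400 DT40-hTDP1 cells/well (vehicle DMSO, no 20 nM CPT); pinned compounds; ≥48 hr at 37 °C; CellTiter-Glo luminescence as viability measure.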
# KB-V1 cytotox: KB-V1 MDR subline cytotoxicity. KB-V1 MDR cells viability, CellTiter-Glo, 72 h. Potency, µM (titrated, usually from 46.1 µM), usual class: cytotoxic. 400,000 tested, 3.4% active. AID 1347076; note: nearly all actives have a fitted effect of over 60% in size
#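 KB-V1 MDR subline cells in DMEM (phenol-red free, 10% FBS) exposed to compounds in qHTS concentration series for 72 h at 37 degrees C. Viability read by CellTiter-Glo luminescence; concentration-effect curves fitted after normalization and correction.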
# HT1080 IDH1KD tx: kills HT-1080 cells with IDH1 knockdown; HT-1080 IDH1 knockdown viability, ATP luminescence, 48 h; Potency, µM (titrated, usually from 46.1 µM), for inactives: top-dose activity, negative = toxicity, usual class: cytotoxic; 360,000 tested, 2% active;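 note: 0% = DMSO wells and -100% = cell-free medium wells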
#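 Cytotoxicity counter-line: IDH1KD HT-1080, 48 h, CellTiter-Glo. Curves classed by r2, magnitude and activity.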
# The depositor's hits bear a star; i = inactive; ? = inconclusive; / = no result given. This is a sample that favours compounds with a hit; in the whole collection about 19% have one here. Calls come from the whole dose curve; as a rule, active = well fitted curve in the direction sought with a large enough effect; inconclusive = small, poorly fitted or top-dose-only effect, or another doubt; inactive = no such curve, though single readings can be large; an effect the other way counts as inactive or inconclusive. Unless noted, % is set by controls: 0 for no effect and ±100 for the full control effect; potency is the fitted concentration of half-maximal effect.
SMILES,HT1080NT lethal,TDP1 cell CPT,KB-3-1 cytotox,DT40 TDP1 no CPT,KB-V1 cytotox,HT1080 IDH1KD tx
COc1ccc(NC(=O)C2CCC(C(C)(C)C)CC2)cc1S(=O)(=O)N1CCOCC1 (centres undefined),-3%,21µM*,?,?,i,-24%
O=C(CSc1nc2ccccc2c(=O)n1CCCO)NCc1ccccc1,6%,0%,i,-8%,i,2%
Cc1ccc(Cl)cc1-n1ncc2c(N3CCCCCC3)ncnc21,/,5.8µM*,i,8.2µM*,i,/
COc1ccc(NC(=O)c2c(NC(=O)c3cccc(C)c3)sc3c2CCCC3)cc1,/,-1%,i,-14%,?,/
CN(C(=O)c1cc2c(s1)-c1ccccc1S(=O)(=O)C2)c1ccccc1,0%,12µM*,i,23µM*,i,-1%
CC[C@H](C)[C@@H](CO)NC(=O)[C@H]1O[C@@H](n2ccc(=O)[nH]c2=O)[C@H](O)[C@@H]1O,19%,-2%,i,-11%,i,14%
Cc1[nH]nc2c1C(c1cc(Br)cs1)C(C#N)=C(N)O2 (centres undefined),?,4.1µM*,13µM*,5.2µM*,16µM*,?
COc1ccc(-c2nnc3ccc(SC)nn23)cc1,-3%,?,i,?,15µM*,?
CC1C(=O)C(C)C(c2cccs2)NC1c1cccs1 (centres undefined),-5%,-13%,i,-11%,i,-5%
O=C(NCc1cccnc1)c1ccc(COc2ccc(Cl)cc2)cc1,-21%,16µM*,i,10µM*,i,?
COc1ccc(NC(=O)c2oc3ccccc3c2NC(=O)c2cc(=O)c3c(C)cc(C)cc3o2)cc1,/,?,i,2.9µM*,i,/
CC(C)(C)C(=O)Nc1ccc2c(c1)C(=O)C(=O)c1ccccc1-2,0.79µM*,0.71µM*,/,0.71µM*,/,0.79µM*
CCC(=O)Nc1ccc2c(c1)N(C(C)=O)c1ccccc1CC2,2%,-7%,i,-4%,i,20%
COc1ccc(OCc2cc(C(=O)NCC(C)Oc3cccnc3)no2)c(Cl)c1 (centres undefined),2%,?,i,?,?,-8%
Cc1ccccc1Oc1nc2c(C)cccn2c(=O)c1/C=C(\C#N)C(=O)NC1CCS(=O)(=O)C1 (centres undefined),?,12µM*,i,21µM*,i,13µM*
NC(=O)CSc1nnc(-c2cccc(S(=O)(=O)N3CCOCC3)c2)n1C1CCCCCC1,-4%,5.8µM*,i,7.3µM*,?,-3%
O=c1[nH][nH]c2cc([N+](=O)[O-])ccc12,4.1µM*,3.7µM*,?,3.7µM*,?,15µM*
COc1ccc(NC(=O)COc2coc(CN3CCN(c4ccccc4)CC3)cc2=O)cc1,1%,21µM*,i,?,i,0%
COc1ccc(-c2cc(C(=O)N3CC4(C)CC3CC(C)(C)C4)no2)cc1 (centres undefined),8%,?,?,?,i,0%
CCOC(=O)N1CCN(C(=O)c2ccc(CS(=O)Cc3ccc(C)cc3)o2)CC1 (centres undefined),-1%,-23%,i,?,i,0%
COc1ccc(CC(=O)Nc2ccccc2N2CCCC2)cc1,13%,-30%,i,-13%,i,11%
CCCCc1cc(=O)oc2cc(OCC(=O)N(CC)CC)ccc12,3%,-14%,i,-5%,7.3µM*,5%
CC1CN(S(=O)(=O)c2cc(C(=O)N3CCCCC3C)ccc2Cl)CC(C)O1 (centres undefined),-14%,-78%,i,1.8µM*,i,-11%
O=C(c1cc2ccccc2oc1=O)N(c1ccccc1)C1C=CS(=O)(=O)C1 (centres undefined),-3%,-4%,i,-19%,i,0%

# Compound activity deposited in PubChem by National Center for Advancing Translational Sciences (NCATS).
